Measurements: PubChem BioAssay (NCI)
About 83,000 compounds went through this panel and 20% of them were active in at least one assay; those are over-represented in the sample as a whole.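 How to read the values: 0–100, growth inhibition (40 = 60% inhibited); 0, no net growth; -100 to 0, cell death (-40 = 40% of starting cells died; -100 = all dead).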 A number with no mark means an inactive call. The source made the active and inactive calls. How the source made its calls: active means growth percent below 10; inactive means the rest.

Tests used:
Assay in all cases: NCI-60 one-dose screen, 48 h (100 = growth as untreated, 0 = no growth, -100 = all killed)
HCT-15 colon = settings: 10 µM unless noted
SNB-75 CNS = settings: 10 µM
PC-3 prostate = settings: 10 µM unless noted
SK-MEL-5 melanoma = settings: 10 µM unless noted
UACC-62 melanoma = settings: 10 µM unless noted
LOX IMVI melanoma = settings: 10 µM unless noted
SK-MEL-28 melanoma = settings: 10 µM unless noted
HT29 colon = settings: 10 µM unless noted
SNB-19 CNS = settings: 10 µM unless noted
U251 CNS = settings: 10 µM unless noted

SMILES | growth (HCT-15 colon) | growth (SNB-75 CNS) | growth (PC-3 prostate) | growth (SK-MEL-5 melanoma) | growth (UACC-62 melanoma) | growth (LOX IMVI melanoma) | growth (SK-MEL-28 melanoma) | growth (HT29 colon) | growth (SNB-19 CNS) | growth (U251 CNS)
O=C(O)Cc1cccc(=O)c(O)c1C(=O)O | 106% | 107% | 95.7% | 108% | 100% | 101% | 110% | – | – | –
CCOC(=O)NNC(=S)Nc1ccccc1 | – | 95.2% | 100% | 100% | 95.5% | 100% | 106% | 105% | 97.9% | 101%
Cc1cccc(/C=N/Nc2cc(C)c3cccc(C)c3n2)n1 | – | 119% | 51.6% | 66.2% | 87.1% | 102% | 94.8% | 84.9% | – | 78.6%
CC(C)(C)N1CCC1C(N)=O (stereo not drawn) | – | 89.3% | 95.3% | 107% | 91.5% | – | 114% | 109% | 99.4% | –
O=C1Nc2ccc(Cl)cc2C12Nc1cc(Cl)ccc1S2 (stereo not drawn) | 87% | – | 51.8% | 70.9% | 71.5% | 77.9% | 110% | – | 94.8% | 85.8%
COc1ccc(-c2nc3sccn3c2/C=C/C(=O)c2cc(F)cc(F)c2)cc1 | – | 42.3% | 62.3% | 80.9% | 54.4% | 50.1% | 93% | 65.2% | 67.8% | 45.4%
c1ccc(-c2nnc(-c3ccccn3)s2)nc1 | – | 70.4% | 93.8% | 97.2% | 95.7% | – | 127% | 104% | 97.9% | –
O=C1C2(c3ccccc3)C(c3ccccc3)=C(c3ccccc3)C1(c1ccccc1)C1CC=CC12 (stereo not drawn) | – | 83.4% | 48.8% | 85.8% | 78.3% | 85% | 108% | 81.8% | 85.5% | 89.4%
COc1ccc(-c2cnnn2-c2nonc2-n2cccc2)cc1OC | – | 51.3% | 61.2% | 55.6% | 54.1% | 44.2% | 67.8% | 12.3% | 84.2% | 56.8%
CN1CCN(Cc2ccc(NC(=O)c3nc4ccc5[nH]ncc5c4c4c3CCC4)cc2C(F)(F)F)CC1 | – | 96.3% | -64.8% (active) | 88.5% | -61.7% (active) | -86.8% (active) | – | -66% (active) | -76.7% (active) | –
CC(C)CC1NC(C)(C)CO1 (stereo not drawn) | – | – | 94.4% | 104% | 106% | 97.2% | 111% | 97.5% | 115% | 109%
C=C1CCC2C3(C)COC(c4c(OC)cccc4OC)OC3CCC2(C)C1C/C=C1/C(=O)OCC1O (stereo not drawn) | 48.3% | 50.8% | 20.6% | 64.7% | 58.9% | 15.7% | 97.3% | – | – | 35.4%
CC1=NC2=CC=CC3=NC(C(Cl)(Cl)Cl)=NC(=N1)N23 | – | 56.2% | 86.3% | 88.4% | 69.5% | 80.6% | 86.1% | 60% | – | 74.3%
CCN(CC)c1ccc(C(=N)c2ccc(N(CC)CC)cc2)cc1 | – | -34.3% (active) | 3.06% (active) | -100% (active) | -64.6% (active) | – | -39.9% (active) | -10.5% (active) | 4.23% (active) | –
COC(=O)c1cc(=O)nc(N/N=C/c2ccco2)s1 | – | 96.2% | 95.7% | 99.6% | 106% | 101% | 104% | 106% | 105% | 104%
O=C(/C=C/c1ccccc1)c1cccc(O)c1 | – | – | 103% | 107% | – | 81.7% | 104% | 32.3% | – | 61.9%
Cc1cc(C(C)(C)C)ccc1S | – | 91.4% | 85.6% | 111% | 98.6% | 103% | 104% | 97.5% | 105% | 109%
COc1ccc2[nH]c(C(=O)OCc3ccc4c(Cl)cc(Cl)c(O)c4n3)cc2c1 | – | -32.4% (active) | -55.5% (active) | -30.5% (active) | -89.4% (active) | -93.1% (active) | – | -80.3% (active) | 53.2% | 7.6% (active)
